Many of the other results were omitted from the sample, so hits are more common in it than they were.
Pf Dd2 growth: inhibitors of Plasmodium falciparum Dd2 growth; P. falciparum Dd2 growth, SYBR Green, 72 h; actives 4.3% (n = 120,000); Potency, µM (highest dose often 28.9 µM), hits mostly inhibitors; active means well fitted inhibition curve with a large enough effect; further: nearly all actives have a fitted effect of over 65% in size
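Readout: SYBR Green fluorescence, 485 nm excitation, 535 nm emission, after ~16 h lysis at 37C. Before that, Dd2-infected red cells (2.5% hematocrit) grew 72 h with compound, 29 uM top final concentration.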
A number is an active result; n = inactive; [ ] = another dose, or the depositor's remark.

SMILES	Pf Dd2 growth
CC(C)N(Cc1ccccc1)C(=O)c1cc2ccc3cccnc3c2[nH]1	12.6µM
O=C(COc1ccccc1)N1CCC2(CC1)CC(N(C(=O)c1ccccc1)C1CC1)CCO2 (configuration not stated)	n
O=C(Nc1ccc(Cl)cc1)N1CCCC(c2nn(-c3ccc(Cl)cc3)c(=O)[nH]2)C1 (configuration not stated)	n
CCc1ccc(C(=O)c2cn(CC(=O)Nc3ccc(OC)cc3OC)c3ccc(CC)cc3c2=O)cc1	n
COCCOc1cc(=O)n2c(c1C(=O)NCc1ccccc1OC)CCOCC2	n
COc1ccc(C(=O)N2CCC(c3n[nH]c(=O)n3-c3ccc(C)cc3)CC2)cn1	n
CCCCN(Cc1ccsc1)C(=O)c1cnc(Nc2ccccc2)nc1	n
O=C(O)COc1ccc(-c2nccc3c2C(=O)N(Cc2c[nH]c4ccccc24)CC(CNC(=O)Cc2ccccc2)O3)cc1 (configuration not stated)	n
CCOc1cc(C(=O)N2CCCN(c3cc(-c4ccc(F)cc4)[nH]n3)CC2)cc(OCC)c1OCC	n
CCN(CC)C(=O)CC1COc2ccc(C(=O)NCCOC)cc2N1C (configuration not stated)	n
CCOc1ccc(NC(=O)Nc2cc3c(cc2N2CCCCC2)n(C)c(=O)n3C)cc1	n
CC(=O)N1CCC([C@@H]2CN(C(=O)COc3ccccc3)C[C@H]2CO)CC1	n
O=C(Cc1c[nH]c2ncc(-c3cccnc3)cc12)NCCc1ccccc1	n
Cc1ccc(NC(=O)Cn2c(N3CCN(c4ccccc4)CC3)nc(C)cc2=O)c(C)c1	n
Cc1cc2nc3n(c(=O)c2n1CC(=O)Nc1ccccc1)CCCCC3	n
CN(Cc1ccccc1)Cc1cn([C@H]2CO[C@H]3[C@@H]2OC[C@@H]3NC(=O)NC2CCCCC2)nn1	n
O=C1Nc2ccccc2CC12CCCN(CC1CCCCC1)C2 (configuration not stated)	n
O=C(CCC1CCCC1)Nc1ccc(-c2nnc3n2CCCC3)cc1	n
CCc1nc(-c2c3n(c(=O)n(Cc4ccccc4OC)c2=O)CCCCC3)no1	n
CN(C)CCCn1ccnc1C1CCCN(S(=O)(=O)N2CCCC2)C1 (configuration not stated)	n
COCC(=O)N1CC[C@@H](CC(=O)O)[C@@H](CCN2CCN(c3ccccc3OC)CC2)C1	n
COCCNC(=O)CC(c1ccccc1OC)c1cn(C)c2ccccc12 (configuration not stated)	n
Cc1cccc(N2CCN(c3nc4ccccc4c4nc(-c5ccccc5)nn34)CC2)c1C	n
CCc1cnc(N2CCC3(CC2)C(=O)Nc2cc(OCc4ccccc4)c(OC)cc23)nc1	n
Cc1ccc(F)cc1S(=O)(=O)N1C[C@@H](F)C[C@H]1C(=O)N1CCc2ccccc2C1	n
SMILES	Pf Dd2 growth
COc1cc2c(cc1OC)C(COc1cc(C)cc(C)c1)N(C(=O)COc1ccccc1)CC2 (configuration not stated)	5µM
CN1CCCCC(CC(=O)O)C1=O (configuration not stated)	n
Cn1nc(-c2cccs2)cc1[C@H]1CN2CC[C@H]1C[C@@H]2CNS(=O)(=O)c1ccccc1	n
CC(C)Cc1cn(CC2CCCN(C(=O)c3ccc4c(c3)CCO4)C2)nn1 (configuration not stated)	n
O=C(Nc1ccc(-c2nnc3n2CCCC3)cc1)C1CC1	n
O=C(C1CCCCC1)N1[C@H]2CC[C@@H]1c1cnc(-c3ccc(F)cc3)nc1C2	n
CCNc1ncc(C(=O)N[C@H](c2cccs2)C2CC(O)C2)cn1 (some centres not stated)	n
COc1ccc(N2CCN(C(=O)COc3ccc(-c4nnc5n4CCCC5)cc3)CC2)cc1	0.708µM
Cn1ncc(N2CCC(CNC(=O)c3ccn(C(C)(C)C)c3)C2)cc1=O (configuration not stated)	n
Cc1noc(-c2cn(C3CCN(C(=O)c4ccc(OC(F)(F)F)cc4)CC3)nn2)n1	n
CCOc1ccccc1NC(=O)N(C)CC1CCOCC1	n
CCOc1ccc(NC(=O)CN2CCN(Cc3ccccc3)S2(=O)=O)cc1	5.62µM
Cc1cccc(N2CCN(c3nc4ccccc4c(=O)n3-c3ccc(Cl)cc3)CC2)c1C	n
CC(=O)Nc1ccc(-c2ccc(=O)n3c2[C@@H]2C[C@@H](CN(S(=O)(=O)c4cccs4)C2)C3)cc1	n
COc1ccc(S(=O)(=O)NC[C@H]2C[C@@H]3CCN2C[C@@H]3CN(C)Cc2ccccc2)cc1	2µM
Cc1ccccc1C(=O)N1CCCN(c2nc3ncccc3o2)CC1	n
COc1cc2c(cc1CCc1ccccc1)N([S+](=O)([O-])c1ccc3c(c1)CCO3)CC21CCN(C(C)=O)CC1	10µM
CNC(=O)NC[C@H]1CCN(Cc2scnc2C)C[C@H]1N(C)C	n
O=C(CSc1ccccn1)NCc1cccnc1N1CCOCC1	n
O=C1CCCCC(C(=O)NCc2ccccc2)N1 (configuration not stated)	n
CCOc1ccc(-n2nc3ccc(NC(=O)c4ccc(-c5cccc(Cl)c5)o4)cc3n2)cc1	2.82µM
COc1ccc(-c2nnc(C[C@@H]3C[C@@H](C(C)C)[C@H](CN4CCN(CCO)CC4)C=C3C)o2)cc1	n
O[C@@H]1C[C@@H](c2nc(Cc3ccccc3)no2)N(Cc2ccc(F)cc2)C1	n
COc1cc(=O)n2c(c1C(=O)N1CCN(c3cc(C)ccc3C)CC1)CCCC2	n
COc1ccc(N2C(=O)CSC23C(=O)N(Cc2ccc(C)cc2)c2ccccc23)cc1Cl (configuration not stated)	n
SMILES	Pf Dd2 growth
O=C1NC(C(=O)NCCCc2ccccc2)Cn2cccc21 (configuration not stated)	n
O=[S+]([O-])(Nc1cccnc1)c1ccc2c(c1)OCCN(Cc1ccsc1)C2	n
O=C1N(Cc2ccc(F)cc2)CCCC12CCN(CC1CCCC1)C2 (configuration not stated)	3.98µM
COCc1noc([C@@H]2CN(C3CCN(CC(C)C)CC3)C[C@H]2CO)n1	n
Cc1noc(C)c1C(=O)N1CCC(c2nnc(CN(C)C)n2C)CC1	n
COc1cccc2c1OCC(C(=O)N1CCC(Cn3cc(C)cn3)CC1)C2 (configuration not stated)	n
CCC(NC(=O)c1ccc2nc(-c3ccc(F)cc3)cn2c1)c1ncc(C)[nH]1 (configuration not stated)	7.9µM
CCCn1c(C)cnc1CC1CCCN(S(=O)(=O)c2cc(OC)ccc2OC)C1 (configuration not stated)	1.3µM
CN(CC1CCOC1)S(=O)(=O)Cc1ccccc1 (configuration not stated)	n[5.79 µM]
COc1ccc(-c2noc([C@@H]3Cc4nc[nH]c4CN3C(=O)CCC(=O)O)n2)cc1	n
CS(=O)(=O)N1C[C@H]2CCN(Cc3ccc(Cl)cc3F)C[C@H]21	n
COc1cc2cc(CN3CCC[C@@H]3CO)c(-c3cccc(Cl)c3)nc2cc1OC	12.6µM
O=C(c1ccc2c(c1)OCO2)N1CCC2(CC1)CC(c1ccccc1)=NO2	n
Cc1nc2ncccn2c1C(=O)N1CCC(c2nccn2CC(N)=O)CC1	n
CN1CCC(N2CCN(C(=O)C3CCCN(S(C)(=O)=O)CCC(=O)NCC3)CC2)CC1 (configuration not stated)	n
O=C(Cc1cccc(Cl)c1)NCc1c[nH]c2ncccc12	n
COC[C@H]1CCCN1C(=O)C[C@@H]1O[C@H](CNC(=O)Nc2cccc(F)c2)[C@@H](O)[C@H]1O	n
CCc1ccc(OCC2c3cc(OC)c(OC)cc3CCN2C(=O)Cc2ccc(OC)c(OC)c2)cc1 (configuration not stated)	8.9µM
